Columns and labels:
Settings in all cases: concentration: 1 μM, replicates: in singlicate; n = 1
[1] = system: PAK4
[2] = system: PAK6
[3] = system: PAK7
[4] = system: T1, PCTK1
T1 construct: gene CDK16

[5] = system: T2, PCTK2
T2 construct: gene CDK17

[6] = system: T3, PCTK3
T3 construct: gene CDK18

[7] = system: PDGFRA
[8] = system: PDGFRB
[9] = system: PDPK1
[10] = system: PFTAIRE2
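Further: KINOMEscan kinase panel screen.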

Row | SMILES | %Inh [1] [%] | %Inh [2] [%] | %Inh [3] [%] | %Inh [4] [%] | %Inh [5] [%] | %Inh [6] [%] | %Inh [7] [%] | %Inh [8] [%] | %Inh [9] [%] | %Inh [10] [%]
1 | C[C@@H](Oc1cc(-n2cnc3ccc(NC(=O)NC(C)(C)C)cc32)sc1C(N)=O)c1ccccc1Cl [GSK346294] | 0 | 2 | 29 | 0 | 9 | 14 | 4 | 22 | 0 | 11
2 | Cc1c(Cn2c(C)nn3c(=O)cc(N4CCOC(C)C4)nc23)cccc1C(F)(F)F (stereo not shown) [GSK2344444] | 0 | 0 | 0 | 6 | 0 | 8 | 0 | 18 | 8 | 16
3 | Cn1cc(-c2ccc3c(c2)CCN3C(=O)Cc2ccccc2Cl)c2c(N)ncnc21 [GSK2608885] | 0 | 13 | 23 | 7 | 0 | 0 | 78 | 99.9 | 23 | 14
4 | Fc1ccc(-c2ncn(CCCN3CCOCC3)c2-c2cccnc2)cc1 [SB-211743] | 7 | 0 | 0 | 0 | 0 | 0 | 0 | 0 | 1 | 0
5 | O=c1cc(N2CCOCC2)nc2n(Cc3cccc4ccccc34)ccn12 [GSK2333389] | 0 | 0 | 0 | 2 | 0 | 7 | 0 | 6 | 10 | 29
6 | O=C(NCCNc1ccnc(Nc2ccc(F)cc2)n1)Nc1ccccc1F [GSK1379880] | 0 | 0 | 0 | 0 | 16 | 14 | 0 | 70 | 7 | 21
7 | COc1ccc(CNC(=O)NC2CCN(c3ccnc(Nc4ccc(OC)cc4)n3)C2)cc1 (stereo not shown) [GSK1379727] | 0 | 0 | 1 | 0 | 0 | 4 | 0 | 20 | 0 | 7
8 | COc1cc(Nc2nccc(N3CCC(NC(=O)c4cccc(NC(C)=O)c4)C3)n2)cc(OC)c1OC (stereo not shown) [GSK1379754] | 0 | 0 | 0 | 4 | 0 | 20 | 0 | 54 | 30 | 18
9 | COc1cc2c(cc1OCCN1CCN(C)CC1)ncc1c3ccc(C#N)cc3[nH]c21 | 7 | 18 | 4 | 0 | 12 | 4 | 97.7 | 94.7 | 0 | 58
10 | O=C(NCCNc1ccnc(Nc2ccc(F)cc2)n1)c1cc2ccccc2s1 [GSK1379874] | 0 | 0 | 0 | 0 | 0 | 0 | 0 | 26 | 0 | 17
11 | CC(C)Oc1ccc2c(-c3ccnc(Nc4ccc(N5CCN(C)CC5)cc4)n3)cnn2n1 [GW696155] | 47 | 56 | 44 | 99.3 | 93.5 | 60 | 55 | 97.2 | 27 | 34
12 | Cc1cn2c(=O)cc(N3CCOCC3)nc2n1Cc1cccc(Cl)c1Cl [GSK2334006] | 0 | 2 | 0 | 5 | 9 | 13 | 0 | 31 | 25 | 22
13 | Cc1ccc(NC(=O)c2ccnc(N3CCN(C)CC3)c2)cc1-c1ccc(C(=O)NCC2CC2)cc1 [GW775604] | 0 | 0 | 0 | 0 | 0 | 0 | 0 | 93.4 | 0 | 1
14 | Cl.Nc1ncnc2occ(-c3ccc(NC(=O)Nc4cc(C(F)(F)F)ccc4F)cc3)c12 [SB-707548] | 9 | 6 | 26 | 11 | 80 | 67 | 99.8 | 100 | 33 | 68
15 | O=C(NOCC1CC1)c1ccc(F)c(F)c1Nc1ccc(I)cc1Cl | 0 | 0 | 3 | 0 | 0 | 1 | 0 | 8 | 0 | 0
16 | CCn1cnc2c(N)ncnc21 [GW345098] | 6 | 13 | 11 | 0 | 0 | 0 | 0 | 24 | 11 | 3

Row | SMILES | %Inh [1] [%] | %Inh [2] [%] | %Inh [3] [%] | %Inh [4] [%] | %Inh [5] [%] | %Inh [6] [%] | %Inh [7] [%] | %Inh [8] [%] | %Inh [9] [%] | %Inh [10] [%]
17 | N#Cc1c(N2CCOCC2)sc(-c2ccn[nH]2)c1-c1ccc(Cl)cc1 | 15 | 29 | 0 | 0 | 0 | 7 | 3 | 12 | 0 | 0
18 | O=c1cc(N2CCOCC2)nc2n(Cc3cccc(Cl)c3Cl)c(C3CC3)nn12 [GSK2358994] | 0 | 13 | 0 | 0 | 0 | 3 | 0 | 2 | 14 | 0
19 | COc1ccc(Nc2nccc(N3CCC(NC(=O)Nc4cc(C)ccc4C)C3)n2)cc1 (stereo not shown) [GSK1379741] | 0 | 0 | 0 | 3 | 9 | 6 | 0 | 2 | 0 | 13
20 | O=C(NCCCN1CCOCC1)c1cccc(Nc2nccc(Nc3ccc(Oc4ccccc4)cc3)n2)c1 [GW663929] | 9 | 7 | 12 | 0 | 22 | 12 | 46 | 99.6 | 9 | 18
21 | O=C(c1ccc(-c2cc(-c3c[nH]nc3-c3ccccn3)ccn2)cc1)N1CCOCC1 [GW812171] | 6 | 0 | 0 | 0 | 0 | 0 | 0 | 0 | 0 | 0
22 | Cc1cccc(-c2nc(Nc3ccc4ncsc4c3)c3ccccc3n2)n1 [GW867588] | 8 | 0 | 8 | 0 | 0 | 0 | 33 | 0 | 0 | 0
23 | COc1cc2ncn(-c3cc(OCc4sccc4Cl)c(C(N)=O)s3)c2cc1OC [GSK448459] | 0 | 6 | 0 | 4 | 0 | 13 | 25 | 76 | 0 | 0
24 | CCc1ccnc(/C=C/c2n[nH]c3cc(Sc4ccccc4C(=O)NC)ccc23)c1 | 3 | 0 | 0 | 10 | 0 | 2 | 99.8 | 100 | 0 | 0
25 | Cc1cccc(-c2nc(-c3ccc(S(C)(=O)=O)cc3)sc2-c2ccncc2)c1 | 10 | 18 | 0 | 0 | 0 | 0 | 10 | 0 | 26 | 10
26 | Cc1nnc(-c2ccc3occ(-c4ccc(C(C)O)cc4)c3c2)o1 (stereo not shown) | 10 | 11 | 1 | 18 | 11 | 1 | 0 | 8 | 0 | 0
27 | O=C1Cc2cc(Nc3nc(NCc4cccc(S(=O)(=O)C(F)(F)F)c4)ncc3C(F)(F)F)ccc2N1 | 100 | 0 | 0 | 19 | 0 | 1 | 0 | 16 | 0 | 0
28 | N#Cc1ccc(-c2cc(-c3c[nH]nc3-c3ccccn3)ccn2)cc1 [GW693028] | 0 | 0 | 11 | 0 | 0 | 33 | 0 | 7 | 0 | 0
29 | COCCNC(=O)c1ccc(-c2cc(C(=O)NC3CC3)cc(F)c2C)cc1 [GW868318] | 20 | 18 | 24 | 8 | 0 | 20 | 32 | 51 | 8 | 0
30 | [2H]C([2H])(c1cccc(C(F)(F)F)c1C)n1ccn2c(=O)nc(N3CCOCC3)cc12 [GSK2336394] | 0 | 0 | 0 | 4 | 0 | 11 | 0 | 15 | 0 | 0
31 | c1ccc(-c2n[nH]cc2-c2ccnc3ccccc23)nc1 [GW271431] | 0 | 11 | 8 | 0 | 0 | 20 | 0 | 20 | 0 | 36

Source: publication PMC5540273 (PLoS ONE, 2017)
